Results from PubChem BioAssay (NCATS).
Inconclusive results are not listed. Where a call stands in place of a potency, no number is given. Active and inactive are the calls of the source. Calls come from the whole dose curve; as a rule, active = well fitted curve in the direction sought with a large enough effect; inconclusive = small, poorly fitted or top-dose-only effect, or another doubt; inactive = no such curve, though single readings can be large; an effect the other way counts as inactive or inconclusive.

Key:
[1] = biological target: Tyrosine-protein kinase Yes (Homo sapiens) (UniProt P07947); experiment: qHTS for small molecule inhibitors of Yes1 kinase: Primary Screen (AID 686947); note: nearly all actives have a fitted effect of over 60% in size; note: potency is the fitted concentration of half-maximal effect
How it was run: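 ADP-Glo luminescence readout; final 4 nM Yes1, 0.1 mM ATP, 0.3 mg/mL poly(E4Y), Tris pH 7.5, MgCl2, DTT, Brij-35. 20 min compound preincubation, 60 min reaction at RT. Normalized to DMSO wells with and without enzyme.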

[2] = qHTS for small molecule inhibitors of Yes1 kinase: Counter Assay (AID 686950);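 note: no kinase present so only ADP-Glo detection of a fixed ADP amount is tested; luminescence from ADP-Glo reporting ADP in a fixed ATP and ADP mixture; series mostly up to about 77 µM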
How it was run: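 Enzyme-free detection counter-screen: compounds preincubated 20 min in buffer, then 0.08 mM ATP plus 0.02 mM ADP added for 60 min at room temperature; ADP-Glo luminescence. Buffer 50 mM Tris pH 7.5, 10 mM MgCl2, 150 mM NaCl; normalized to ATP+ADP and ATP-only controls.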

Chain of Tyrosine-protein kinase Yes (Homo sapiens) (P07947 whole entry, looked up): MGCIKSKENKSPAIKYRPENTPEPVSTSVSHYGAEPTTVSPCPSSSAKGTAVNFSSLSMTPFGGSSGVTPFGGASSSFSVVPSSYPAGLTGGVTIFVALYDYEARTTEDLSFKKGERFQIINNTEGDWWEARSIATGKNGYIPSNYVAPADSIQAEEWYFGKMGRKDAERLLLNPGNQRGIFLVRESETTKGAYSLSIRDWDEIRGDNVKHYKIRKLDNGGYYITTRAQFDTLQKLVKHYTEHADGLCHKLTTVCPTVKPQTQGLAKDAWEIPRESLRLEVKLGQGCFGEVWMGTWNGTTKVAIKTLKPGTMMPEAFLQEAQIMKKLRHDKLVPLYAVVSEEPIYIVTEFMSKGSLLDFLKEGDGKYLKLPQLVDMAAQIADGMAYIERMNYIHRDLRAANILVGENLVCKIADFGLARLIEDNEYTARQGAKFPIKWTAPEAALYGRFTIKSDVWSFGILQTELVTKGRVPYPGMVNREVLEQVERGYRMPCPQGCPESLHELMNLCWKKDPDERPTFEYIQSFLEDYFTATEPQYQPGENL

Structure (SMILES)	Potency [1]	outcome [2]
Oc1[nH]c2ccccc2c1C=Nc1ccc(-n2cncn2)cc1	9230 nM (active)	inactive
CCN(CC)S(=O)(=O)c1ccc(OC)c(Nc2ncc(-c3ccccc3)o2)c1	654 nM (active)	inactive
CC1=C(C(=O)Nc2ccc3[nH]ncc3c2)C(c2ccc(F)cc2)NC(=O)N1 (stereo not drawn)	26000 nM (active)	inactive
NS(=O)(=O)c1ccc(Nc2ncc(-c3ccccc3)o2)cc1	inactive	inactive
c1ccc(-c2[nH]ncc2-c2ccnc(-c3ccc(OCCN4CCOCC4)cc3)c2)nc1	7330 nM (active)	inactive
Fc1ccc(-c2ncn(C3CCNCC3)c2-c2ccnc(Oc3ccc(F)c(F)c3)n2)cc1	inactive	inactive
COC(=O)c1cncc(C=Cc2c(C)cc(O)cc2C)c1	1300 nM (active)	inactive
COc1cccc(-n2ncc3c(NN=Cc4ccc(F)cc4)ncnc32)c1	582 nM (active)	inactive
O=S1CCN(Cc2ccc(-c3ccc4ncnc(Nc5ccc(OCc6ccccc6)c(F)c5)c4c3)o2)CC1	463 nM (active)	inactive
CCn1c(-c2nonc2N)nc2c(N3CCCC3)nccc21	inactive	inactive
COc1cc2ncn(-c3cc(OCc4ccccc4C(F)(F)F)c(C(C)=O)s3)c2cc1OC	inactive	inactive
COc1ccc2ncnc(Nc3ccc(OCc4ccccc4)cc3)c2c1	733 nM (active)	inactive
CCn1c(-c2nonc2N)nc2c(C#CC(C)(C)O)ncc(OCC3CCNCC3)c21	23200 nM (active)	inactive
O=C(NCC1CC1)c1ccc(-c2cccc(C(=O)NC3CC3)c2)cc1	inactive	inactive
CC1=C(C(=O)Nc2ccc3[nH]ncc3c2)C(c2ccc(Cl)c(Cl)c2)CC(=O)N1 (stereo not drawn)	2920 nM (active)	inactive
Cc1c2ccc(N(C)c3ccnc(Nc4cccc(S(N)(=O)=O)c4)n3)cc2nn1C	519 nM (active)	inactive
COc1ccc(-c2nn3ncccc3c2-c2ccnc(Nc3ccc(F)c(F)c3)n2)cc1	328 nM (active)	inactive
CC(C)=Cc1cccc2[nH]c(O)c(N=Nc3ccc(S(N)(=O)=O)cc3)c12	inactive	inactive
COC(=O)Nc1nc2ccc(Oc3ccc(NC(=O)Nc4cccc(Br)c4)cc3)cc2[nH]1	inactive	inactive
Cc1cc(Cl)cc2c(N=Nc3ccc(S(N)(=O)=O)cc3)c(O)[nH]c12	10400 nM (active)	inactive
COC(=O)Nc1nc2ccc(S(=O)(=O)c3ccc(NC(=O)Nc4cc(C(F)(F)F)ccc4F)cc3)cc2[nH]1	inactive	inactive
COc1cccc(-n2ncc3c(NN=Cc4ccc(C(=O)NCCN(C)C)cc4)ncnc32)c1	20.7 nM (active)	inactive
Cc1cc(O)cc(C)c1C=Cc1cncc(C(=O)OC(C)(C)C)c1	733 nM (active)	inactive
N#Cc1c(NC(=O)c2ccccc2F)sc2c1CCCC2	inactive	inactive
CC1=C(C(=O)Nc2ccc3[nH]ncc3c2)C(c2ccc3ccccc3c2)CC(=O)N1 (stereo not drawn)	582 nM (active)	inactive
CC(Oc1cc(-n2cnc3ccc(OC4CCN(C)CC4)cc32)sc1C(N)=O)c1ccccc1Cl (stereo not drawn)	5820 nM (active)	inactive
COc1cc(Nc2ncc(-c3ccccc3)o2)cc(OC)c1	1460 nM (active)	inactive

Structure (SMILES)	Potency [1]	outcome [2]
O=C(Nc1n[nH]c2cc(-c3cc(F)ccc3F)ccc12)C1CC1	26000 nM (active)	inactive
CN1CCN(CCCNc2nc3ccc(Oc4ccc(NC(=O)Nc5cc(C(F)(F)F)ccc5F)cc4)cc3[nH]2)CC1	inactive	inactive
Fc1ccc(-c2cc(-c3cn[nH]c3-c3ccccn3)ccn2)cc1	29200 nM (active)	inactive
COc1cc(C=NNc2ncnc3c2cnn3-c2ccccc2)ccc1O	292 nM (active)	inactive
CCCN1CCC(c2ccc(Nc3nc(Nc4cc(F)ccc4C(N)=O)c4cc[nH]c4n3)c(OC)c2)CC1	inactive	inactive
COc1cccc(Nc2nccc(-c3cnn4ncccc34)n2)c1	inactive	inactive
COc1c(C(N)=O)cc(-c2ccc(Cl)cc2)cc1-c1ccc(S(N)(=O)=O)cc1	10400 nM (active)	inactive
O=S1CCN(Cc2ccc(-c3ccc4ncnc(Nc5ccc(OCc6cccc(F)c6)c(Cl)c5)c4c3)o2)CC1	2070 nM (active)	inactive
N#Cc1c(NC(=O)CN2CCOCC2)sc2c1CCCC2	inactive	inactive
Cc1cc(O)cc(C)c1C=Cc1cncc(C(N)=O)c1	463 nM (active)	inactive
Nc1nc(-c2ccccn2)c(-c2ccc3ncccc3n2)s1	inactive	inactive
CS(=O)(=O)CCNCc1coc(-c2ccc3ncnc(Nc4ccc(OCc5ccccc5)cc4)c3c2)c1	1840 nM (active)	inactive
CS(=O)(=O)CCNCc1nc(-c2ccc3ncnc(Nc4ccc(F)c(Cl)c4)c3c2)cs1	4630 nM (active)	inactive
FC(F)(F)c1cccc(-c2nn3ncccc3c2-c2ccnc(Nc3ccc4c(c3)OCCO4)n2)c1	412 nM (active)	inactive
Nc1nccc(-c2c(-c3ccc(F)cc3)ncn2CCCN2CCOCC2)n1	9230 nM (active)	inactive
CC(=O)Nc1cccc(C#Cc2cncnc2Nc2ccc(OCc3cccc(F)c3)c(Cl)c2)c1	23200 nM (active)	inactive
CS(=O)(=O)Nc1ccc(-c2cc(-c3ccccc3)cc(C(N)=O)c2N)cc1	13000 nM (active)	inactive
NS(=O)(=O)c1cccc(-c2cc3ccncc3cc2OCc2ccccc2)c1	inactive	inactive
Cc1nnc(-c2ccc(C)c(-c3ccc(C(=O)NCc4ccc(Cl)cc4)cc3)c2)o1	inactive	inactive
N#Cc1c(NC(=O)c2ccc(F)cc2)sc2c1CCCC2	inactive	inactive
CNC(=O)c1cncc(C=Cc2ccccc2Cl)c1	8230 nM (active)	inactive
CCn1c(-c2nonc2N)nc2c(C#CC(C)(C)O)ncc(OC3CCNCC3)c21	26000 nM (active)	inactive
CC(=O)Nc1cccc(C#Cc2cncnc2Nc2ccc(OCc3cccc(F)c3)c(Cl)c2)n1	inactive	inactive
COc1cc2ncnc(Nc3ccc4c(cnn4Cc4ccccc4)c3)c2cc1OC	32.8 nM (active)	inactive
COc1cc2c(cc1Nc1nc(Nc3cccc(F)c3C(N)=O)c3cc[nH]c3n1)N(C(=O)CN1CCN(C(C)C)CC1)CC2	inactive	inactive
Cc1ccc2c(-c3ccnc(Nc4ccc5c(c4)OCCO5)n3)c(-c3ccc(C(F)(F)F)cc3)nn2n1	823 nM (active)	inactive
O=C1Nc2ccc(-c3cccnc3)cc2C1=Cc1cc(Br)c(O)c(Br)c1	412 nM (active)	inactive

Structure (SMILES)	Potency [1]	outcome [2]
O=C1N=c2ccc(N=Cc3c(O)[nH]c4ccccc34)cc2=N1	2920 nM (active)	inactive
COc1cccc(-n2nc(C)c3c(NN=C(C)c4ccncc4)ncnc32)c1	inactive	inactive
Cc1nn(C)c2cc(N(C)c3ccnc(Nc4cccc(S(N)(=O)=O)c4)n3)ccc12	1160 nM (active)	inactive
CS(=O)(=O)Nc1cccc(-c2ccc3c(NC(=O)C4CC4)n[nH]c3c2)c1	11600 nM (active)	inactive
N#Cc1ccc(Oc2nccc(-c3c(-c4ccc(F)cc4)ncn3C3CCNCC3)n2)cc1	inactive	inactive
CCCNc1cccc(-n2ncc3c(NN=Cc4ccncc4)ncnc32)c1	32.8 nM (active)	inactive
COc1cc2ncnc(Nc3ccc(C)c(O)c3)c2cc1OC	164 nM (active)	inactive
COc1cccc(-n2cnc3c(NN=Cc4ccncc4)ncnc32)c1	582 nM (active)	inactive
COc1ccc2c(-c3ccnc(Nc4cccc(OC(F)(F)F)c4)n3)cnn2n1	26000 nM (active)	inactive
NC(=O)c1cc(-c2ccc(F)cc2)cc(-c2ccncc2)c1N	inactive	inactive
CCn1c(-c2nonc2N)nc2c(C#CC(C)(C)O)nc(OCCNC)cc21	8230 nM (active)	inactive
CCn1c(-c2nonc2N)nc2ccccc21	inactive	inactive
CCn1c(-c2nonc2N)nc2c(C#CC(C)(C)O)nc(OC(CN)c3ccccc3)cc21 (stereo not drawn)	654 nM (active)	inactive
CC(C)c1ccc2c(N=Nc3ccc(S(N)(=O)=O)cc3)c(O)[nH]c2c1	inactive	inactive
O=C(Nc1n[nH]c2nc(-c3ccc(O)cc3)c(Br)cc12)C1CC1	1640 nM (active)	inactive
COC(=O)c1ccc2c(c1)/C(=C/c1cc(Br)c(O)c(Br)c1)C(=O)N2	733 nM (active)	inactive
COc1cccc(-n2ncc3c(NN=Cc4ccc(S(C)(=O)=O)cc4)ncnc32)c1	92.3 nM (active)	inactive
CNC(=O)c1sc(-n2cnc3cc(OC)c(OC)cc32)cc1OCc1ccccc1C(F)(F)F	18400 nM (active)	inactive
O=C(OC1CNC(C#Cc2cc3ncnc(Nc4ccc5c(ccn5Cc5cc(F)ccc5F)c4)c3s2)C1)N1CCOCC1 (stereo not drawn)	29200 nM (active)	inactive
NS(=O)(=O)c1cccc(-c2ccc3c(NC(=O)C4CC4)n[nH]c3c2)c1	4120 nM (active)	inactive
Cn1c(-c2nonc2N)nc2cnccc21	inactive	inactive
Cc1ccc(Nc2ccnc(Nc3cccc(C(N)=O)c3)n2)cc1O	29.2 nM (active)	inactive
Cc1cc(O)cc(C)c1C=Cc1cncc(-c2nn[nH]n2)c1	65.4 nM (active)	inactive
COc1cc(N2CCN(C(C)C)CC2)ccc1Nc1nc(Nc2cccc(F)c2C(=O)O)c2cc[nH]c2n1	inactive	inactive
CN(c1ccc(NC(=O)NCCN2CCOCC2)cc1)c1ccnc(Nc2ccc(CS(C)(=O)=O)cc2)n1	11600 nM (active)	inactive
